Laboratory results reported in the supplement of paper PMC7411054.
Where a name gives a salt, the structure may show the parent alone.

Experiments:
Assay in all cases: lowest phenotypically active concentration; higher = less potent
Settings in all cases: treatment time: 24 h
[1] = test system: A549-CANX-COX4
Outline: (§1)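 Four wells per concentration (0.3, 1, 3 or 9 µM) were treated for 24 h in each of fifteen gene-edited reporter lines from A549, HepG2 and WPMY1 cells, then imaged live. After normalising live-cell features to solvent control wells, deviation was defined as ≥3 of 4 wells lying past the 95th percentile of control Euclidean distances. Reproducibility was defined as a median replicate Pearson correlation above the 95th percentile of non-replicates. Both had to hold for phenotypic activity.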

[2] = test system: A549-TP53BP1-CLTA
Outline: as §1

[3] = test system: HepG2-CANX-COX4
Outline: as §1

[4] = test system: HepG2-GM130-SQSTM1
Outline: as §1

[5] = test system: HepG2-TUBA1B-RELA
Outline: as §1

[6] = test system: HepG2-TP53BP1-CLTA
Outline: as §1

[7] = test system: WPMY1-ACTB-RAB5A
Outline: as §1

[8] = test system: WPMY1-GM130-SQSTM1
Outline: as §1

[9] = test system: WPMY1-TUBA1B-RELA
Outline: as §1

[10] = test system: WPMY1-TP53BP1-CLTA
Outline: as §1

Row | SMILES | lowest phenotypically active concentration [1] [µM] | lowest phenotypically active concentration [2] [µM] | lowest phenotypically active concentration [3] [µM] | lowest phenotypically active concentration [4] [µM] | lowest phenotypically active concentration [5] [µM] | lowest phenotypically active concentration [6] [µM] | lowest phenotypically active concentration [7] [µM] | lowest phenotypically active concentration [8] [µM] | lowest phenotypically active concentration [9] [µM] | lowest phenotypically active concentration [10] [µM]
1 | COc1cc2c(cc1NS(=O)(=O)c1ccc(Br)cc1C)n(C)c(=O)n2C | 9 | 9 | 3 | 9 | 3 | – | – | – | – | –
2 | CCn1c(=O)n([C@H]2CCCN(c3nccc(-c4cc5ccccc5o4)n3)C2)c2ccccc21 | 3 | 9 | – | – | – | – | – | – | – | –
3 | CN(C)CC(=O)Nc1ccc2[nH]c(=O)c3ccccc3c2c1 [PJ 34 hydrochloride] | 9 | – | 9 | 9 | 9 | 9 | 9 | 9 | 9 | –
4 | N#C/C(=C/c1ccc(O)c(O)c1)C(=O)NCCCCc1ccccc1 | 9 | – | 9 | 9 | – | 9 | 9 | 9 | 9 | 9
5 | CN(C)c1ccc(/C=C2\C(=O)Nc3ccccc32)cc1 | 9 | 3 | – | 9 | 9 | 9 | 9 | 3 | – | 9
6 | C=C1C(=O)O[C@@H]2[C@H]3O[C@]3(C)CCC=C(C)CC[C@@H]12 [Parthenolide] | 9 | – | 9 | 3 | – | – | 9 | 9 | 9 | –
7 | CCCCc1oc2ccc(NS(C)(=O)=O)cc2c1C(=O)c1ccc(OCCCN(CCCC)CCCC)cc1 [dronedarone] | 9 | – | – | 9 | 3 | 9 | 9 | – | 9 | 9
8 | CN1CCc2cccc3c2[C@H]1Cc1ccc(O)c(O)c1-3 [r(-)-apomorphine] | 9 | 9 | – | – | – | – | 9 | ≤ 0.3 | 9 | –
9 | Nc1nccc(-c2ccc3noc(-c4ccc(Cl)cc4)c3c2)n1 [PIM-1 Inhibitor 2] | 9 | 9 | – | – | – | 9 | 9 | 9 | 9 | 9
10 | Cc1nnc(-c2ccc3occ(-c4ccc(S(C)=O)cc4)c3c2)o1 (stereo not drawn) | 9 | 9 | 9 | 9 | 3 | – | 9 | 9 | – | 9
11 | CCc1cncnc1N1CCN(Cc2nc3cc(C(F)(F)F)ccc3[nH]2)CC1 | 9 | – | 9 | 9 | 3 | 9 | – | – | 9 | –
12 | CC1(C)O[C@@H]2C[C@H]3[C@@H]4C[C@H](F)C5=CC(=O)C=C[C@]5(C)[C@@]4(F)[C@@H](O)C[C@]3(C)[C@]2(C(=O)CO)O1 [fluocinolone acetonide] | ≤ 0.3 | ≤ 0.3 | – | – | – | – | ≤ 0.3 | – | – | –
13 | COc1ccc(-c2cc(=O)c3c(O)cc(O)cc3o2)cc1O [Diosmetin] | 9 | – | – | – | 9 | – | – | – | 9 | 9
14 | CC(C)C(=O)SCCCCCCC(=O)Nc1nc(-c2ccccc2)cs1 | 1 | – | 3 | – | – | – | 1 | 1 | 1 | 9
15 | CC(C)(C)c1cc(C(=O)/C=C/c2ccc(C(=O)O)cc2)cc(C(C)(C)C)c1 | 9 | – | ≤ 0.3 | 9 | – | 9 | ≤ 0.3 | ≤ 0.3 | 3 | ≤ 0.3
16 | CC/C(=C(/c1ccccc1)c1ccc(OCCN(C)C)cc1)c1ccccc1 [tamoxifen] | 9 | – | – | 9 | 3 | 9 | 9 | 9 | 9 | 9
17 | c1cc(-c2cc(C3CCNCC3)[nH]n2)ccn1 | 9 | – | 9 | – | – | – | 9 | – | – | –
18 | Cc1cccc(C)c1OCC(=O)N[C@@H](Cc1ccccc1)[C@@H](O)C[C@H](Cc1ccccc1)NC(=O)[C@H](C(C)C)N1CCCNC1=O [lopinavir] | 9 | – | – | – | 9 | – | – | – | – | –
19 | C/C(=N/NC(=N)N)c1ccc(NC(=O)Nc2ccc(/C(C)=N/NC(=N)N)cc2)cc1 | 9 | – | 9 | 3 | 3 | 9 | 3 | 9 | – | –
20 | C[C@@H]1C[C@H]2[C@@H]3CCC4=CC(=O)C=C[C@]4(C)[C@@]3(Cl)[C@@H](O)C[C@]2(C)[C@@]1(OC(=O)c1ccco1)C(=O)CCl [mometasone furoate] | ≤ 0.3 | ≤ 0.3 | – | – | – | – | – | 3 | – | –
21 | O=C(O)Cc1cccc(OCCCN(Cc2cccc(C(F)(F)F)c2Cl)CC(c2ccccc2)c2ccccc2)c1 [GW 3965 hydrochloride] | 9 | – | 9 | – | 9 | – | – | – | – | –
22 | CCCCOc1cc(C(=O)NCCN(CC)CC)c2ccccc2n1 [cinchocaine] | – | 9 | – | – | – | 9 | 9 | – | – | –
23 | C[C@]1(O)C[C@@H](c2nc(-c3ccc4ccc(-c5ccccc5)nc4c3)c3c(N)nccn32)C1 [linsitinib] | – | 9 | 9 | 9 | 9 | 9 | 9 | 9 | – | 9
24 | Cn1cc(C2=C(c3ccc(Cl)cc3Cl)C(=O)NC2=O)c2ccccc21 | – | ≤ 0.3 | – | 1 | – | ≤ 0.3 | – | ≤ 0.3 | – | ≤ 0.3
25 | Cc1noc(C)c1Cn1cc(C#N)c2cc(Oc3ccc(NC(=O)[C@@H]4CCCN4)cc3)ccc21 | – | 9 | – | 9 | 9 | 9 | 9 | 9 | 9 | 9
26 | COc1ccc(CCNCc2ccc(OCc3ccc(Cl)nc3)c(OC)c2)cc1OC [SBE 13 hydrochloride] | – | 9 | – | – | 9 | 9 | 9 | 9 | 9 | 9
27 | COc1cc(N2CCC(N)CC2)ccc1Nc1ncc(Cl)c(-c2c[nH]c3ccccc23)n1 | – | 3 | 1 | 3 | 1 | 3 | 1 | 1 | 1 | ≤ 0.3
28 | Cc1ccc(NC2=CC(=O)c3sc(C)nc3C2=O)cc1 [Ryuvidine] | – | 1 | – | 3 | – | 3 | 1 | 1 | 1 | –
